Data: PubChem BioAssay
Active and inactive are the calls of the source. Unless noted, how the calls were made is not given here.

Experiments:
[1] = compounds binding Alexa647 anti-His antibody – biochemical, small-molecule microarray, 635 nm fluorescence, artefact control for SMM control protein annotation, primary screen (AID 1128); conditions: higher = more signal;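 further: score merges feature fluorescence with signal-to-noise for each printed compound spot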
[2] = system: Human papillomavirus type 1a E7 protein (residues 1-88); experiment: HPV1a E7 small-molecule binders, primary screen, biochemical, small-molecule microarray, residues 1-88, 635 nm (AID 1129); conditions: small-molecule microarray binding, fluorescence 635 nm; higher = more signal
[3] = molecular target: Focal adhesion kinase 1 (Homo sapiens) (UniProt Q05397); experiment: PTK2 protein binding on printed compound slides – biochemical, small-molecule microarray, 635/667 nm fluorescence, BSA, DTT, primary screen (AID 1130); conditions: 635 nm fluorescence, higher = more signal;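 further: composite of spot emission at 667 nm and signal to noise over triplicate slides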
[4] = system: Fibrinogen (Alexa647-labelled); experiment: Alexa647-fibrinogen binding to printed small molecules – biochemical, small-molecule microarray, 635/667 nm fluorescence, artefact control for SMM control-protein annotation, profiling panel (AID 1131); conditions: fibrinogen-A647 binding fluorescence, higher = more signal;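 further: z-score merges 667 nm fluorescence with per-spot signal-to-noise over triplicate slides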
[5] = molecular target: Follistatin (Homo sapiens) (UniProt P19883); experiment: FST protein binding to printed compounds – biochemical, small-molecule microarray, 635/667 nm fluorescence, primary screen (AID 1132); conditions: 635 nm fluorescence, higher = more signal
[6] = molecular target: Fibroblast growth factor 2 (Homo sapiens) (UniProt P09038); experiment: basic fibroblast growth factor binding to printed compounds – biochemical, small-molecule microarray, 635/667 nm fluorescence, primary screen (AID 1133); conditions: FGF2, fluorescence 635/667, higher = more signal
[7] = JC-1 mitochondrial potential readout, lung cancer cells – cell-based, A549, JC-1 fluorescence, basal, 24 h, 100 nL, profiling panel (AID 1138); conditions: higher = more signal;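 further: A549 lung adenocarcinoma cells under basal conditions with no added stimulus; test concentration not given here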
Lefty1 = Lefty1 protein binding to printed compounds – biochemical, small-molecule microarray, 635/667 nm fluorescence, primary screen (AID 1139); conditions: fluorescence 635/667, higher = more signal
[8] = system: wheat germ agglutinin (Triticum aestivum), Alexa647-labelled; experiment: Alexa647-WGA lectin binding to printed small molecules – biochemical, small-molecule microarray, 635/667 nm fluorescence, artefact control for SMM control-protein annotation, profiling panel (AID 1140); conditions: WGA-A647 binding, 635 nm fluorescence, higher = more signal;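 further: score merges 667 nm feature emission with signal to noise over triplicate slides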
[9] = molecular target: Luciferin 4-monooxygenase (Photinus pyralis) (UniProt P08659); experiment: inhibition of purified Photinus pyralis luciferase – biochemical, luminescence, purified enzyme, 2006 set, primary screen (AID 1141); conditions: purified firefly luciferase, SteadyGlo luminescence, 30 min; higher = more signal, called active from +8 up or from −8 down;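 further: cell-free assay with purified firefly luciferase at 100 ng per well in PBS; test concentration not given here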
[10] = system: Wnt5a (protein binding on small-molecule microarray); experiment: small molecules binding Wnt5a protein – biophysical, small-molecule microarray, 635/667 nm fluorescence, primary screen (AID 1142); conditions: 635 nm fluorescence, higher = more signal;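 further: fluorescence read at 667 nm with signal to noise per printed feature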
[11] = ATP-based viability of Huh7 replicon cells – cell-based, CellTiter-Glo luminescence, basal, 48 h, cytotoxicity control for HCV replication inhibitor project, primary screen (AID 1143); conditions: higher = more signal, called active from +8 up or from −8 down;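 further: Huh7 hepatoma cells carrying a hepatitis C replication reporter with no stimulus; test concentration not given here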
[12] = Pseudomonas biofilm growth suppression – PAO1 strain, BacTiter-Glo luminescence, LB-PBS, primary screen (AID 1144); conditions: P. aeruginosa PAO1 biofilm, 12 h, higher = more signal
[13] = basal CRE-LacZ reporter activity in PC12 – cell-based, unstimulated, primary screen (AID 1145); conditions: no forskolin, luminescence, 4.5 h, higher = more signal, called active from +8 up or from −8 down
[14] = forskolin-driven CRE-LacZ activity in PC12 – cell-based, CRE-LacZ reporter, forskolin-stimulated, primary screen (AID 1146); conditions: luminescence, 4.5 h, higher = more signal, called active from +8 up or from −8 down;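 further: PC12 cells with 6xCRE LacZ reporter stimulated by forskolin 10 µM; beta-galactosidase reporter signal reflecting CREB driven transcription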
[15] = molecular target: Streptavidin (Streptomyces avidinii) (UniProt P22629); experiment: compounds binding control protein streptavidin – biophysical, small-molecule microarray, 635/667 nm fluorescence, artefact control for SMM compound annotation, primary screen (AID 1147); conditions: higher = more signal;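 further: signal reflects streptavidin binding to arrayed compounds as a control protein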
[16] = probe aInhba binding on compound microarray – biochemical, small-molecule microarray, 635/667 nm fluorescence, primary screen (AID 1148); conditions: higher = more signal;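 further: score merges 667nm spot fluorescence with signal-to-noise for antibody binding to printed compounds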
Torsin-1A (Homo sapiens) [17] = molecular target: Torsin-1A (Homo sapiens) (UniProt O14656); experiment: TOR1A wild-type binding on microarray – cell lysate, small-molecule microarray, lysate, 635/667 nm, primary screen (AID 1149); conditions: COS7 hTOR1A-WT lysate, 635 nm fluorescence, higher = more signal
Torsin-1A (Homo sapiens) [18] = molecular target: Torsin-1A (Homo sapiens) (UniProt O14656); experiment: torsin A mutant lysate binding on microarrays – cell lysate, small-molecule microarray, COS7 lysate, 635/667 nm fluorescence, primary screen (AID 1150); conditions: COS7 hTOR1A mutant lysate, 635 nm fluorescence, higher = more signal;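 further: score pools 667 nm emission and signal to noise measuring lysate protein binding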
[19] = system: Sonic hedgehog protein (Shh); experiment: Sonic hedgehog microarray binding compounds – biochemical, small-molecule microarray, 635/667 nm fluorescence, primary screen (AID 1151); conditions: 635 nm fluorescence, higher = more signal;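 further: Shh protein binding to compounds spotted on small-molecule microarray slides; score combines spot fluorescence intensity with signal-to-noise across triplicate slides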

Chain of Torsin-1A (Homo sapiens) (O14656 whole entry, looked up): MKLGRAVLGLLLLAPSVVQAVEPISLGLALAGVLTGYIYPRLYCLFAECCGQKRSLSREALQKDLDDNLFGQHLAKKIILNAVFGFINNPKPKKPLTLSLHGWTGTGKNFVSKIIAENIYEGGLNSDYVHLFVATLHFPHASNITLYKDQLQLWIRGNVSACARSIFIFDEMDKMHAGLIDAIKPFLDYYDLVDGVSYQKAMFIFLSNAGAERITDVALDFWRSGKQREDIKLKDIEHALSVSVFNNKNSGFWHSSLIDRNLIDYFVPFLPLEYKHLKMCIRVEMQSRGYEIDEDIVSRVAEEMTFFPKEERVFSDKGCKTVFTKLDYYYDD
Chain of Follistatin (Homo sapiens) (P19883 whole entry, looked up): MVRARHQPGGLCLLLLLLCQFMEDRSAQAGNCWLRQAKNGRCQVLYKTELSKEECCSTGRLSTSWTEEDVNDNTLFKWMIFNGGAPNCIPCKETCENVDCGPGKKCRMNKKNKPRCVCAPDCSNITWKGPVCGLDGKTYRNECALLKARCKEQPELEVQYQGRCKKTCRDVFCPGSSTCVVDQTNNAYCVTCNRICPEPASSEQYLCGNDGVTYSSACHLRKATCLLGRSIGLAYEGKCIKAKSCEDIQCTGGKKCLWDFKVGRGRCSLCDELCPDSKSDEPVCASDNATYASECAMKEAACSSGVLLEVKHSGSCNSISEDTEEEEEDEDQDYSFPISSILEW
Chain of Luciferin 4-monooxygenase (Photinus pyralis) (P08659 whole entry, looked up): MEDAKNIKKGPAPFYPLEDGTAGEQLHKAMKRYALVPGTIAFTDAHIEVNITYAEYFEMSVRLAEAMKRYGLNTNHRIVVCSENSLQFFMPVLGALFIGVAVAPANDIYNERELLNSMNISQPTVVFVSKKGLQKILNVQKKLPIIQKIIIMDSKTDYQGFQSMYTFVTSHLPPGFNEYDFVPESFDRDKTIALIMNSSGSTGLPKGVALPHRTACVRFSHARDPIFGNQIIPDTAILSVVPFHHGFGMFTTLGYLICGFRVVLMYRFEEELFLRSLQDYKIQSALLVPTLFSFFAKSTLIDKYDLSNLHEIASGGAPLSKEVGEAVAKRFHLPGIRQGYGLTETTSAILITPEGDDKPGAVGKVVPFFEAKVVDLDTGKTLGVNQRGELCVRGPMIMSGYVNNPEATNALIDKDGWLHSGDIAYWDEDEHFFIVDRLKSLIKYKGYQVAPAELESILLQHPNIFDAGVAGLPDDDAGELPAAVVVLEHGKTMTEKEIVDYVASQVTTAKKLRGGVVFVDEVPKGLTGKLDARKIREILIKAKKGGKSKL
Chain of Fibroblast growth factor 2 (Homo sapiens) (P09038 whole entry, looked up): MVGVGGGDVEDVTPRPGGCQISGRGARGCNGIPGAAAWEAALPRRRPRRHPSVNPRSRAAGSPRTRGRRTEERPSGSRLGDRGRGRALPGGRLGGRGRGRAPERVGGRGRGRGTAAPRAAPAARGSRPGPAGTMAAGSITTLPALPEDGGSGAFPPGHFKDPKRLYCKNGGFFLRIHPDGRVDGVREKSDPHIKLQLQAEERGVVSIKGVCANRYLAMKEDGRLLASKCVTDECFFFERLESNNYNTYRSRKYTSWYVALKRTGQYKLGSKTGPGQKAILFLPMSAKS
Chain of Streptavidin (Streptomyces avidinii) (P22629 whole entry, looked up): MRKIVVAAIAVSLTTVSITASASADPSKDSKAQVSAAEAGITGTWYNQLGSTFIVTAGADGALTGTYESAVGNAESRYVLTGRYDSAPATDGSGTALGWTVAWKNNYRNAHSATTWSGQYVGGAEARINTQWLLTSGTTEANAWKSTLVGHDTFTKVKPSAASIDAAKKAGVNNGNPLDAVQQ
Chain of Focal adhesion kinase 1 (Homo sapiens) (Q05397 whole entry, looked up): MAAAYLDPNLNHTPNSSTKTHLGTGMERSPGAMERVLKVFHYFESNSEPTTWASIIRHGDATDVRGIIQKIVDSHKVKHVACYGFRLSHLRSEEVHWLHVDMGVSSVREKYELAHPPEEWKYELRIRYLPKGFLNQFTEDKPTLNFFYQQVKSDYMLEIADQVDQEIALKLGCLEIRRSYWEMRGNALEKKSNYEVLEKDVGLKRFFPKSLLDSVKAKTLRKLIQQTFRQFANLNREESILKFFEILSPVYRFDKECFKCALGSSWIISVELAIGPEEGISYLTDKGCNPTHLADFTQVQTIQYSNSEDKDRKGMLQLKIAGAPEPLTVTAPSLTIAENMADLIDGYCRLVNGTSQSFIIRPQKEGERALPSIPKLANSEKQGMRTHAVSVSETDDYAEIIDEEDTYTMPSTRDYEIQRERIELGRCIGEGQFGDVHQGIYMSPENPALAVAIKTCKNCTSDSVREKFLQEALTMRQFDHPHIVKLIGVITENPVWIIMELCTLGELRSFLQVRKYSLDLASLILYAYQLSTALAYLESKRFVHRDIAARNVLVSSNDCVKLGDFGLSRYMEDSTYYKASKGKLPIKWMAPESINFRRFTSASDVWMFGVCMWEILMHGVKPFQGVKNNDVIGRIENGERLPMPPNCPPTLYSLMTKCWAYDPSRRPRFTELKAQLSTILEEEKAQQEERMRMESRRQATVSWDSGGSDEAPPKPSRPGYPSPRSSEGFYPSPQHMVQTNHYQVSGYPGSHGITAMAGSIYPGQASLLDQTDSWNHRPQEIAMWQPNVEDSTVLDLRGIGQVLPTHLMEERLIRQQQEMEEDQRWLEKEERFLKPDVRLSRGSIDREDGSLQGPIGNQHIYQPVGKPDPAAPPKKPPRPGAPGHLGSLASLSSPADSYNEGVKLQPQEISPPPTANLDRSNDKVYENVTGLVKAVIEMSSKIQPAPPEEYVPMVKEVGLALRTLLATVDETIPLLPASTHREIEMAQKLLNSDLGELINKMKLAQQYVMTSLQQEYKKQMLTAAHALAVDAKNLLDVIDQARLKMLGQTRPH

Row | SMILES | composite z-score [1] | composite z-score [2] | composite z-score [3] | composite z-score [4] | composite z-score [5] | composite z-score [6] | z-score [7] | composite z-score (Lefty1) | composite z-score [8] | z-score [9] | composite z-score [10] | z-score [11] | z-score [12] | z-score [13] | z-score [14] | composite z-score [15] | composite z-score [16] | composite z-score (Torsin-1A (Homo sapiens) [17]) | composite z-score (Torsin-1A (Homo sapiens) [18]) | composite z-score [19]
1 | O=C1c2ccccc2[C@](Cc2ccccc2I)(C(=O)O)[C@H](c2ccc(CO)cc2)N1Cc1ccccc1C(F)(F)F | 1.3 | 1.09 | 0.425 | 0.9 | 0.72 | -0.238 | -0.635 | -0.374 | 1.12 | 0.63 (inactive) | -0.186 | -1.17 (inactive) | -0.99 (inactive) | -0.295 (inactive) | 0.748 (inactive) | 0.477 | -0.024 | -0.242 | -0.203 | -0.489
2 | C=C(COC)C(=O)CC[C@@H](OC(=O)c1ccccc1-c1ccccc1C(=O)O)c1ccc(CO)o1 | 1.73 | 0.339 | 0.0109 | -0.363 | 1.05 | 1.81 | -0.789 | 1.56 | -0.407 | -3.78 (inactive) | 1.24 | -7.58 (inactive) | 0.164 (inactive) | 8.29 (active) | 5.1 (inactive) | -0.517 | -0.188 | 1.67 | 0.404 | 1.91
3 | C=C(/C(=C/C[C@@H](OC(C)=O)c1ccc(CO)o1)c1cnc2ccccc2c1)C(C)C | 0.452 | 1.23 | 0.88 | 0.594 | 1.4 | 1.9 | -0.527 | 1.37 | 0.463 | -3.13 (inactive) | 1.3 | -0.136 (inactive) | -0.171 (inactive) | 0.159 (inactive) | -0.731 (inactive) | 0.17 | -0.0448 | 2.14 | 0.619 | 2.04
4 | CCCC[C@H]1C[C@@H]1[C@@H]1N(P(=O)(c2ccccc2)c2ccccc2)[C@](CO)(c2ccccc2)CC12CC2 | 0.108 | 1.12 | 0.737 | 0.936 | 0.156 | -1.11 | -1.75 | -0.519 | 0.434 | 2.75 (inactive) | 0.326 | -3.16 (inactive) | 0.76 (inactive) | -0.561 (inactive) | -1.24 (inactive) | 1.15 | 0.0403 | -0.57 | 0.515 | -1.36
5 | Cn1c2c(c3ccccc31)C(=O)C1NC2C=CC1(C)C(=O)OCc1ccccc1 (stereo not given) | 0.262 | 0.291 | 0.0584 | 0.351 | -2.07 | -2.05 | -0.591 | -1.82 | 0.757 | 1.15 (inactive) | -0.348 | -0.171 (inactive) | 0.908 (inactive) | 1.39 (inactive) | 0.716 (inactive) | 0.298 | 0.0442 | -0.327 | 0.285 | -0.699
6 | Cc1ccc(S[C@]2(C(=O)NCC(C)C)CC(=O)N(Cc3ccccc3)[C@@H]2c2ccc(CO)cc2)cc1 | -0.549 | -0.467 | -0.0956 | -1.2 | -0.795 | -0.42 | -0.254 | -1.4 | -0.282 | -0.766 (inactive) | -0.405 | -1.13 (inactive) | 0.459 (inactive) | -0.179 (inactive) | 0.98 (inactive) | -0.987 | -0.152 | -0.258 | -0.293 | -1.45
7 | CC1CC/C=C\[C@H]2OC34C=CCN(c5ccc6ccccc6c5)C(=O)[C@H]3N(CCCCCO)C(=O)[C@@H]4C2C(=O)O1 (stereo not given in full) | -0.946 | -0.824 | -0.673 | -2.2 | -1.02 | -1.65 | 0.987 | -0.994 | -0.0369 | -0.391 (inactive) | -1.12 | 0.385 (inactive) | 0.669 (inactive) | 0.333 (inactive) | -0.233 (inactive) | -1.72 | -0.233 | -1.03 | -1.19 | -1.18
8 | C=CC[C@@]1(C(=O)OC)N=C(c2ccc(OCCCO)cc2)O[C@@H]1c1ccccc1CN=[N+]=[N-] | 0.78 | 0.996 | 0.242 | 0.0758 | 1.05 | 0.0452 | 0.00108 | 0.543 | -0.0321 | 0.668 (inactive) | 0.0122 | -4.22 (inactive) | -0.88 (inactive) | -1.03 (inactive) | -1.5 (inactive) | -0.233 | -0.212 | 0.0478 | -0.249 | 0.838
9 | CCCNC(=O)[C@@]1(C)c2ccccc2C(=O)N(Cc2cc(F)cc(C(F)(F)F)c2)[C@H]1c1ccc(CO)cc1 | 0.858 | -0.331 | -0.527 | -1.73 | -0.839 | -0.812 | -0.394 | -0.662 | 0.932 | 0.942 (inactive) | -0.283 | -3.38 (inactive) | -1.09 (inactive) | 0.208 (inactive) | -0.173 (inactive) | -0.767 | -0.175 | -2.08 | 0.779 | 0.011
10 | CC1CC/C=C\[C@H]2OC34C=CCN(Cn5nnc6ccccc65)C(=O)[C@H]3N(CCCO)C(=O)[C@@H]4C2C(=O)O1 (stereo not given in full) | 0.239 | -0.326 | -0.47 | -1.15 | -0.693 | -1.03 | -0.198 | -0.146 | -1.09 | 0.885 (inactive) | -0.595 | -0.382 (inactive) | -0.281 (inactive) | -0.212 (inactive) | -0.759 (inactive) | -0.958 | -0.157 | -1.89 | -1.33 | 0.0837
11 | [N-]=[N+]=NCc1ccccc1C[C@]1(C(=O)NCCN2CCOCC2)N=C(c2ccc(OCCCO)cc2)O[C@H]1c1ccccc1CN=[N+]=[N-] | 1.09 | 1.21 | 1.43 | 0.99 | 1.11 | 0.783 | 0.963 | 0.886 | 0.495 | 0.203 (inactive) | 0.888 | -6.14 (inactive) | -1.12 (inactive) | 1.34 (inactive) | -0.887 (inactive) | 0.803 | 0.0155 | 0.0892 | 0.938 | 1.45
